# Positions count from the first letter of the chain named. The full ranking holds about 5,800 sequences; the median of “enrichment r” is about 0.68, and the highest 2% start at about 11. Many of the other results were omitted from the sample, so the highest values are more common in it than they were.
# T1: UNK ZnF1-6 (called full-length) (human, UniProt Q9C0B0 30-357)
# T1 sequence: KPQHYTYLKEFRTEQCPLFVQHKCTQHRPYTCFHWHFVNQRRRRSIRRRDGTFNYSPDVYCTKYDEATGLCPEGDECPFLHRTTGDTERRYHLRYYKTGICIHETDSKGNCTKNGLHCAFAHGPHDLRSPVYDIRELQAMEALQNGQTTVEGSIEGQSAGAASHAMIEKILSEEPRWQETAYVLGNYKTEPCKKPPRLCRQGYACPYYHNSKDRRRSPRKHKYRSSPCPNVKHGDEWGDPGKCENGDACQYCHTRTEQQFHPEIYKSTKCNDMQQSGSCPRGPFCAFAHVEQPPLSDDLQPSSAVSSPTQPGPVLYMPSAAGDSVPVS
# B1: ENSG00000099904:stop:overlap|stop_codon|ENSG00000099904|stop_codon|NA|stop_codon (ssRNA)
# RNA: GGGAGUUCUACAGUCCGACGAUCGGGCCAUGUGCCGCCUGCACUUGGCUGCCUCCAGUCUUUUCCCCAGCCUCUCGGGGCCCUAGCAGGAUGACAAGUAGGCGGCUCUGGGGCCCAGGACAGCCCAGCUGGGGACCCAGGAGGCAACAGAGGAUUGAGCAUCA
# B2: chr2:216675367:216675485:-|3pUTR|ENSG00000115461|msi1|FALSE|unique (ssRNA)
# RNA: GGGAGUUCUACAGUCCGACGAUCGCCAGGCAGAGGCCAGCCCUCCGUGGUGCACACAGCACGCGCCUCAGUCCAUCCCAUUUUAGUCUUUAAACCCUCAGGAAGUCACAGUCUCCGGACACCACACCACAUGAGCCCAACAGGCAACAGAGGAUUGAGCAUCA
# B3: chr15:63775065:63775180:-|CDS|ENSG00000103657|unk|FALSE|unique (ssRNA)
# RNA: GGGAGUUCUACAGUCCGACGAUCUGGUUCAGCAGAUGUCCAUUCUGUUAGUGAACGCCCCCGGUCAAGCACUGAUGCACUUAUAGAAAUGGGUGUUCGAACUGGUCUAAGUUUAUUAUUUGCGCUUCUAAGACAAAGUUGGAUCAACAGAGGAUUGAGCAUCA
# B4: chr14:77132432:77132533:-|3pUTR|ENSG00000177108|unk|total|mutant (ssRNA)
# RNA: GGGAGUUCUACAGUCCGACGAUCUGUGAUUGCUGGACCCAGAGGCAAGAUCUGCAGAGAUGCCUGUGAGAUAUUUGCUUUCCCCGAGGGGAGUGUGGGCAUGGGAGGGGUCUGAAAAUCAGGACCCAACCCAGCCACUGAAGACAACAGAGGAUUGAGCAUCA
# B5: chr3:25596636:25596694:+|3pUTR|ENSG00000077092|msi1_unk|FALSE|overlapping (ssRNA)
# RNA: GGGAGUUCUACAGUCCGACGAUCUCCCCAGUACCUUCAGUUCCAGGAUUUAAAAUGCAAGAAAAAACAUUUUUACUGCUGCUUAGUUUUUGGACUGAAAAGAUAUUAAAACUCAAGAAGGACCAAGAAGUUUUCAUAUGUAUCCAACAGAGGAUUGAGCAUCA
# B6: ENSG00000137168:stop:overlap|stop_codon|ENSG00000137168|stop_codon|NA|stop_codon (ssRNA)
# RNA: GGGAGUUCUACAGUCCGACGAUCCAAACUCCCAGGACCGCCCUGUGGACGACGUGAAGAUCAUUAAGGCAUACCCUUCUGGGUAGACUUGCUACCCUCUUGAGCAGCUCUUCUGAGAUGGCCCCAGUGAACCAGCUUCUAGAUCAACAGAGGAUUGAGCAUCA
# B7: chr8:22006364:22006465:+|3pUTR|ENSG00000130227|msi1|FALSE|unique (ssRNA)
# RNA: GGGAGUUCUACAGUCCGACGAUCUGUUGCUGCUAGUUGUACACAUCUCUAGUUCAGCUCUUGCCCACGGGACACUCAUCAAUUAGGUUUUAUUUUUAUUUCUUUCCUCUACCCCCAGAAACAAGCCUGUUAAUUUUUUUUCCUCAACAGAGGAUUGAGCAUCA
# B8: chr8:22006364:22006465:+|3pUTR|ENSG00000130227|msi1|total|mutant (ssRNA)
# RNA: B7 RNA with U33C, A34C, U49C, A50C, U83C, A84C
# B9: ENSG00000070961:be:win_6151|3pUTR|ENSG00000070961|bound_else_gene|NA|bound_elsewhere_windowed (ssRNA)
# RNA: GGGAGUUCUACAGUCCGACGAUCCAAUCACUUUUUCUCUUUUAUCCUCUAACCAAAAAAUUGUUUAAUUUUGCAUCCCAAAUGUUUUUAAUCUUUGUAUAUUUUUUAAAAAUCCUUUUCUCCUCAUCAUUGCCUUUUUUGUGGCAACAGAGGAUUGAGCAUCA
# B10: chr2:74214837:74214938:+|3pUTR|ENSG00000065911|msi1_unk|FALSE|overlapping (ssRNA)
# RNA: GGGAGUUCUACAGUCCGACGAUCCUGUCCUUUUGAGGCUUAGUCAGUUUAUUGGGAAAAUGUUUAGGAUUAUUCCUUGCUAUUAGUACUCAUUUUAUGUAUGUUACCCUUCAGUAAGUUCUCCCCAUUUUAGUUUUCUAGGACCAACAGAGGAUUGAGCAUCA
# B11: chr2:74214837:74214938:+|3pUTR|ENSG00000065911|msi1_unk|total|mutant (ssRNA)
# RNA: B10 RNA with U40C, A41C, U64C, A65C, U83C, A84C, U130C, A131C, U138C, A139C
# B12: chr6:43186014:43186115:+|CDS|ENSG00000112659|msi1|total|mutant (ssRNA)
# RNA: GGGAGUUCUACAGUCCGACGAUCCUGCUUUUCUCCUUGGUGAAGCGCUACCUUUGUGUCACGUCCCUCCUGGAUCAGCUGAACCGCAGUCCAGAGCUGGGAGCUGGAGACCAAAGCUCCCCAUGUGCCACAAGAGAGAAAAGCCAACAGAGGAUUGAGCAUCA
# B13: chr6:15520333:15520434:+|3pUTR|ENSG00000008083|unk|FALSE|unique (ssRNA)
# RNA: GGGAGUUCUACAGUCCGACGAUCCUUGCUGUAGGAUUCAAGCUGUCUUUGCACUAGCUCUAAAGAAGAUUUUCUUCUGGUUUUAGAGAACUAAUUUUGUUUUAGCAUUAAACUGUUGAACUUUUUUUUGUACUUAGAAAACCUCAACAGAGGAUUGAGCAUCA
# B14: ENSG00000147536:stop:overlap|stop_codon|ENSG00000147536|stop_codon|NA|stop_codon (ssRNA)
# RNA: GGGAGUUCUACAGUCCGACGAUCUCCGCUACGUCCUCAGCAGCUACUUGCGGUGUCGCCUCAUGAAGUUCCCAAACCAGAUCUAGAUUCUUACGUGUUUCUGAGAGUGAGAGAACGACAAGAAAACAUACUGGUAGAACCAGACAACAGAGGAUUGAGCAUCA
# B15: chr7:7234405:7234460:+|CDS|ENSG00000106392|msi1_unk|FALSE|overlapping (ssRNA)
# RNA: GGGAGUUCUACAGUCCGACGAUCAAUUUUUUAACCUUCCUCUGUGGAUCAGCAAUAGGAUUUCUUUUAUGUUCUCAGCUAUUUAGUAUUUUGUUGGGAGAAAAGGUUGACACCCAGCCUAAUGUUCUUCAUAAUGAUCCUCAUCAACAGAGGAUUGAGCAUCA
# B16: chr13:51761002:51761103:+|3pUTR|ENSG00000139668|unk|FALSE|unique (ssRNA)
# RNA: GGGAGUUCUACAGUCCGACGAUCACGGCAAGAUUGUAAUCCUGCUGUAUUCCUCGCCCUCUGUAUUCUAUCCCUUUAAAAACUAGAUAUUUAAACAUUUUAUCCUAAUGUGUUUCAUCAGAACACUUUGCACACUUUCUUACUCAACAGAGGAUUGAGCAUCA
# Molecular target: T1, UNK ZnF1-6 (called full-length)
# Experiment: nsRBNS (natural sequence RNA bind-n-seq); RBNS binding buffer (assumed for nsRBNS): 25 mM Tris pH 7.5, 150 mM KCl, 3 mM MgCl2, 0.01% Triton X-100, 500 ug/ml BSA, 20 U/ml SUPERase-In, 4 C; UNK is unkempt and MSI1 is Musashi-1; names of the RNAs are library labels; protein concentration not given here; high values mean tight binding
row,Binder,binding signal
1,B1,1.2 enrichment R
2,B2,2.44 enrichment R
3,B3,0.696 enrichment R
4,B4,0.528 enrichment R
5,B5,0.303 enrichment R
6,B6,0.7 enrichment R
7,B7,41.4 enrichment R
8,B8,2.95 enrichment R
9,B9,4.78 enrichment R
10,B10,12.4 enrichment R
11,B11,0.338 enrichment R
12,B12,0.544 enrichment R
13,B13,3.46 enrichment R
14,B14,33.9 enrichment R
15,B15,2.12 enrichment R
16,B16,28.5 enrichment R
